Source: PubChem BioAssay
An excerpt weighted towards active compounds, which were near 2.4% of everything screened.
POLI inh = inhibitors of human DNA polymerase iota | Pol iota fluorescent replication assay, 10 min | Potency, µM (series often up to 115 µM), for the others: at the highest dose activity, negative = inhibition, most hits filed as inhibitors | 1% of 390,000 active | AID 588590
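Pol iota at 10 nM preincubated 15 min with compounds at room temperature; reaction started with fluorescent substrate, 50 nM final. Fluorescence read kinetically at 0 and 10 min; buffer-only wells as negative control.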
L3MBTL1 inh = inhibitors of human L3MBTL1. AID 485360. Q9Y468. AlphaScreen L3MBTL1–H3K9me1 peptide binding. Potency, µM (series often up to 57.1 µM), inactives show top-dose activity, negative = inhibition, actives largely listed as inhibitors. 0.66% of 230,000 active; note: % is set by controls: 0 for no effect and ±100 for the full control effect; nearly all actives have a fitted effect of over 60% in size
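First, the protein-peptide complex forms for 30 min at room temperature (L3MBTL1 50 nM, biotinylated H3K9me1 peptide 75 nM). Next, compounds are pin-transferred and incubated 30 min. Finally, AlphaScreen beads are added and read after 30 min.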
Pol eta inh = DNA polymerase eta (human) inhibition. Potency, µM (top dose mostly 114 µM), without a hit: top-dose activity change, negative = inhibition, usual class: inhibitors. 1.2% of 390,000 active. recombinant Pol eta, fluorescent DNA replication assay; note: % is set by controls: 0 for no effect and ±100 for the full control effect
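Fluorescent replication assay: 50 nM final substrate added after a 15 min room-temperature compound preincubation with 10 nM enzyme. Signal taken at 0 min and again at 10 min.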
POLK inh = inhibitors of human DNA polymerase kappa | Q9UBT6 | purified Pol kappa, fluorescent DNA synthesis assay, 10 min | Potency, µM (top dose mostly 107 µM), without a hit: top-dose activity, negative = inhibition, most hits filed as inhibitors | 0.53% of 400,000 active; note: % is set by controls: 0 for no effect and ±100 for the full control effect
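Fluorescent qHTS in 1536-well format: enzyme (10 nM) and compound sat 15 min at room temperature before 50 nM substrate (final) was added. Signal taken at 0 and 10 min; no-enzyme buffer wells were negative controls.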
POLB inh = blocks human DNA polymerase beta activity. Pol beta primer extension/strand displacement, fluorescence kinetic. 1.3% of 340,000 active. Potency, µM (series often up to 114 µM), for inactives: at the highest dose activity change, negative = inhibition, usual class: inhibitors. P06746; note: % is set by controls: 0 for no effect and ±100 for the full control effect
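Preincubation: enzyme (10 nM) with compound, 15 min, RT. Reaction: substrate added to 50 nM final. Reads: 0 and 10 min. Analysis: normalized, Hill fit.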
An asterisk follows results filed as active; ? = inconclusive; . = not tested or not shown; [ ] = another dose, or the depositor's remark. Calls come from the whole dose curve; as a rule, active = well fitted curve in the direction sought with a large enough effect; inconclusive = small, poorly fitted or top-dose-only effect, or another doubt; inactive = no such curve, though single readings can be large; an effect the other way counts as inactive or inconclusive. Potency is the fitted concentration of half-maximal effect.

SMILES	POLI inh	L3MBTL1 inh	Pol eta inh	POLK inh	POLB inh
CCOC(=O)C1=C(C)NC(=O)NC1c1ccc(C)o1 (configuration not stated)	56.2µM*	.	?	?	3.6%
COc1ccc(-c2nc(SCC(=O)Nc3ccc4c(c3)OCCO4)c(-c3ccc(F)cc3)[nH]2)cc1	?	.	-17.0%	-26.4%	39.8µM*
COc1ccc(NC(=O)CSc2nnc(NC(=O)NC3CCCCC3)s2)cc1OC	-9.5%	.	-7.2%	-1.4%[60.1 µM]	-0.4%
O=C(c1cccs1)N1CCN(Cc2cccnc2)CC1	0.1%	-1.8%	22.4µM*	-12.4%	25.8%
COc1cc2c(cc1O)CCN[C@@]21CS[C@H]2c3c(OC(C)=O)c(C)c4c(c3C(COC1=O)N1C2C2c3c(cc(C)c(OC)c3O)CC([C@@H]1O)N2C)OCO4 (some centres not stated)	.	.	.	-19.5%[19.4 µM]	.
O=C(/C=C/Nc1ccc(S(=O)(=O)Nc2cnc3ccccc3n2)cc1)c1ccccc1	33.2%	.	-19.9%	-13.2%	-7.9%
CN(C)c1nc(-c2ccccc2C(F)(F)F)nc2ccccc12	.	.	.	-0.4%[60.1 µM]	.
O=[N+]([O-])c1ccc(Sc2ccncn2)c([N+](=O)[O-])c1	.	.	50.1µM*	.	.
COC(=O)C1=C[C@@H](C(=O)OC)[C@@H]2C3=C(C(=O)[C@@]2(CC(C)C)NC(=O)c2ccccc2)[C@H](C)n2c(=O)n(-c4ccccc4)c(=O)n2[C@@H]3C1	29.5%	.	.	-4.3%	.
CCc1nc2cccnc2n1-c1ccc(CC(=O)O)cc1	64.4%	.	50.1µM*	-23.5%	-1.2%
CC(=O)c1cccc(NC(=O)CSc2nc(C3CC3)nc3ccccc23)c1	25.1µM*	.	-17.7%	-35.5%	?
COc1ccccc1C(=O)NC(=S)/C=C1/N(C)c2ccccc2C1(C)C	-9.6%	12.6µM*	?	-6.1%	-24.8%
COc1cc(Nc2ncc3c(n2)CCN(Cc2cccc(C)c2)C3)cc(OC)c1	-9.6%	.	.	-0.3%[60.1 µM]	-12.8%
O=C(O)C1CCN(C(=O)CCc2ccccc2)CC1	188.7%	2.9%	-16.6%	-1.9%	50.1µM*
CC(C)(C)c1ccc2c(c1)OC(C(=O)N/N=C\c1ccccn1)CO2 (configuration not stated)	-13.4%	8.3%	-16.4%	-20.3%	20.7%
CCOc1ccccc1N(CC(=O)Nc1ccccc1Br)S(=O)(=O)c1ccccc1	.	.	-4.9%	.	.
COc1ccc(-c2nc3n(n2)C(c2ccc(OC)c(OC)c2)C(C(=O)Nc2cccnc2)=C(C)N3)cc1 (configuration not stated)	2.0%	.	50.1µM*	-7.6%[60.1 µM]	0.7%
CCCCn1c(C)cc2c(c1=O)[C@H]1O[C@](CCCC)(Cc3cc(OC)c(OC)cc31)O2	.	.	.	.	21.7%[22.9 µM]
NS(=O)(=O)c1cccc(NC(=O)c2ccc3nc[nH]c3c2)c1	?	.	79.4µM*	?	50.1µM*
COc1cc(/C=C/C(=O)OCC(=O)N2CCN(S(=O)(=O)c3ccc(C)cc3C)CC2)ccc1O	?	?	20µM*	?	35.5µM*
O=C(/C=C/c1ccco1)NCCCN1CCN(CCCNC(=O)/C=C/c2ccco2)CC1	3.2%	-3.1%	-12.8%	-10.4%	21.8%
O=c1c(O)c(-c2ccc(O)c(O)c2)oc2c(OC[C@@H]3O[C@@H](O)[C@@H](O)[C@H](O)[C@H]3O)c(O)cc(O)c12	.	.	.	0.316µM*	.
COc1ccc2c(C)c(CC(=O)NCc3ccccc3Cl)c(=O)oc2c1OC	-6.6%	.	-0.7%	-14.3%	44.7µM*
Cc1cccc(C)c1OCC(=O)N/N=C/c1cc2c(cc1[N+](=O)[O-])OCO2	0.0%	.	3.8%	-9.9%	-0.6%
Cc1ccc2scc(N3CCc4ccccc4C3)c(=O)c2c1	-3.0%	.	-10.8%	-0.3%[60.1 µM]	2.9%
CC(=O)Nc1ccc(NC(=O)CC2Nc3cccc4cccc(c34)NC2=O)cc1 (configuration not stated)	?	-5.1%	?	-4.7%	9.3%
C=CCc1c(C)nc2nc(SCC(=O)Nc3ccccc3CC)nn2c1C	4.4%	.	-26.8%	2.6%[60.1 µM]	-9.3%
COCCCNC(=O)c1ccc(Cn2c(=O)c3ccccc3n(CC(=O)Nc3c(C)cccc3C)c2=O)cc1	89.1µM*	.	-10.6%	-31.8%	50.1µM*
COc1ccc(/C=C2\SC(N)=NC2=O)cc1Br	?	?	?	-19.5%	39.8µM*
